Columns and labels:
Assay in all cases: DAPPL (digital affinity profiling via proximity ligation, sequencing); 10 mM Tris-HCl pH 7.5, 50 mM NaCl, 1 mM DTT, 4% glycerol, room temperature, 30 min; GST-TFs on glutathione beads, 16-mer random dsDNA library, 0.1% formaldehyde crosslink after washing; high values mean tight binding
Details in all cases: protein: recombinant; tags: N-terminal GST; dsDNA, one strand shown
FLI1 = molecular target: T1, FLI1 (Homo sapiens, UniProt Q01543 1-452)
T1 sequence: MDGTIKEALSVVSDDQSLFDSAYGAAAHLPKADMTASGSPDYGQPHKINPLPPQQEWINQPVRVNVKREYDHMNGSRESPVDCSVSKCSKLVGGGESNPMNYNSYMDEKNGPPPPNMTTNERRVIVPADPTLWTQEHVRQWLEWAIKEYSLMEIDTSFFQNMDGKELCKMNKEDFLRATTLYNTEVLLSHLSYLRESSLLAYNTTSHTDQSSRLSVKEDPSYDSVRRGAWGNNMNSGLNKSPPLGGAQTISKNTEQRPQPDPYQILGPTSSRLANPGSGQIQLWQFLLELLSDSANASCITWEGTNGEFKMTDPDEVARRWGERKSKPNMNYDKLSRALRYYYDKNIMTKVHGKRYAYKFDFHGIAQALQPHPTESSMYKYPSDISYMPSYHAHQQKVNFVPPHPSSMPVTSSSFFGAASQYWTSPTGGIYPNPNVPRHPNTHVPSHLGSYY
Method in brief: (§1)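 A tag-only sample was pooled with DNA-barcoded human transcription factors that had been expressed in yeast as GST fusions and captured on glutathione beads. The pools were incubated for 30 min at room temperature with 200 nmole of a random double-stranded 16-mer DNA library in Tris/NaCl/DTT/glycerol buffer, then washed, crosslinked with 0.1% formaldehyde, proximity-ligated (BsaI/T4 ligase, 1 h, 37 °C), PCR-amplified and sequenced on an Illumina NextSeq500. Binding signal is each hexamer's read frequency for a factor divided by its frequency for the tag-only sample.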

ELK1 = molecular target: T2, ELK1 (Homo sapiens, UniProt P19419 1-428)
T2 sequence: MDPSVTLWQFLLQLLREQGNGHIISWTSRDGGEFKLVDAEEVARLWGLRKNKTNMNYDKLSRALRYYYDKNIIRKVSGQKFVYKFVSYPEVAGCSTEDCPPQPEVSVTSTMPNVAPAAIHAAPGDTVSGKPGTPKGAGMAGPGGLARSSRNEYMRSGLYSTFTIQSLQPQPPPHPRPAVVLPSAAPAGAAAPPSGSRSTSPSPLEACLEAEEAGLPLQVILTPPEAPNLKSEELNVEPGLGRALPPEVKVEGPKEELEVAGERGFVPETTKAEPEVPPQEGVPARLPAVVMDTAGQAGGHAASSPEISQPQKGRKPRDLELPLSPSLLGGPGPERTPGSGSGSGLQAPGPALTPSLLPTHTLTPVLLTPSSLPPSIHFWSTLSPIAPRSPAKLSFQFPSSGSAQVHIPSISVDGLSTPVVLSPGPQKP
Method in brief: as §1

GABPA = molecular target: T3, GABPA (Homo sapiens, UniProt Q06546 1-454)
T3 sequence: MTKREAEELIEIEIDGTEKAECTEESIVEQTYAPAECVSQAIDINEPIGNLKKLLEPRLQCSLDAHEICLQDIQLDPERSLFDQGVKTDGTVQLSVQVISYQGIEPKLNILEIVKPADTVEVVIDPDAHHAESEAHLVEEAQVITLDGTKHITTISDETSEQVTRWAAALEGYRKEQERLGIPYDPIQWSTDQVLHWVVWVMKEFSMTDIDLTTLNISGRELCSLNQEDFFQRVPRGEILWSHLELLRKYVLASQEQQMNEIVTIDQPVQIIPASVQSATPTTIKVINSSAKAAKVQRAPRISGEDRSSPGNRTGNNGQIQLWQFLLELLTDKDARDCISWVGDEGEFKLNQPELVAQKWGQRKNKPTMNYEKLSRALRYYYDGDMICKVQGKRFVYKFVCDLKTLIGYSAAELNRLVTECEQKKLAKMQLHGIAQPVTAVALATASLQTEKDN
Method in brief: as §1

ERG = molecular target: T4, ERG (Homo sapiens, UniProt P11308 1-479)
T4 sequence: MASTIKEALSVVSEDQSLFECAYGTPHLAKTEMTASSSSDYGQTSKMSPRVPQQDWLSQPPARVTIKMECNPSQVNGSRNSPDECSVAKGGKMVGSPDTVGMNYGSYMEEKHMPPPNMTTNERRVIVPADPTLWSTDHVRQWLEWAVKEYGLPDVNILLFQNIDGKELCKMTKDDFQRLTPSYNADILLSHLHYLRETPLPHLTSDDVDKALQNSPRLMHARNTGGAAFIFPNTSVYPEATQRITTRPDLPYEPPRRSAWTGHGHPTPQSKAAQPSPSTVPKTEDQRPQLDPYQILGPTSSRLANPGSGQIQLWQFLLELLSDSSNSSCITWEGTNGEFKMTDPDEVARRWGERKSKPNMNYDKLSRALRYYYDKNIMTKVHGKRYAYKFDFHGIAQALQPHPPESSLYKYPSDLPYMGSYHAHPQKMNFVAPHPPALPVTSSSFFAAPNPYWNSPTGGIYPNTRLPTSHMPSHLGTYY
Method in brief: as §1

ELF1 = ELF1 (Homo sapiens, UniProt P32519 1-619)
Method in brief: as §1

EHF = molecular target: T5, EHF (Homo sapiens, UniProt Q9NZC4 1-300)
T5 sequence: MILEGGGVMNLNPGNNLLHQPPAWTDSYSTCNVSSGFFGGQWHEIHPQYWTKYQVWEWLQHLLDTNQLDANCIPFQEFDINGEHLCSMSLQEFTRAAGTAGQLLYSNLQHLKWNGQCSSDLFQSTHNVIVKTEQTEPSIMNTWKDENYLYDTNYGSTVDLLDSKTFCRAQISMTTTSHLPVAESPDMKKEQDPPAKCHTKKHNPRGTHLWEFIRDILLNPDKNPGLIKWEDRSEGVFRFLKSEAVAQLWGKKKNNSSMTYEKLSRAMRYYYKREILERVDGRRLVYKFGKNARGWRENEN
Method in brief: as §1

SPI1 = SPI1 (Homo sapiens, UniProt P17947 1-270)
Method in brief: as §1

SPIB = SPIB (Homo sapiens, UniProt Q01892 1-262)
Method in brief: as §1

ELK3 = molecular target: T6, ELK3 (Homo sapiens, UniProt P41970 1-407)
T6 sequence: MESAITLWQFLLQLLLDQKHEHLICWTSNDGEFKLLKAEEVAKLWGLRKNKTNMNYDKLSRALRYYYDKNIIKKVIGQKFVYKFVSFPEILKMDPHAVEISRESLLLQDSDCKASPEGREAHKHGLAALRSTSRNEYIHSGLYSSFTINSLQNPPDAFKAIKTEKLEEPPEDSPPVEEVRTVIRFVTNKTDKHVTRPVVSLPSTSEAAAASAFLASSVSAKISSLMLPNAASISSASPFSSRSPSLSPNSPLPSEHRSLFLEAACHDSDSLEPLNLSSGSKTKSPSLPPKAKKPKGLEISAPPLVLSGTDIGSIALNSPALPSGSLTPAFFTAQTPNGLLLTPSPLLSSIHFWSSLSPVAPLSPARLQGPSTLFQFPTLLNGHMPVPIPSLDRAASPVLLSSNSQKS
Method in brief: as §1

Chain of SPIB (Q01892 whole entry): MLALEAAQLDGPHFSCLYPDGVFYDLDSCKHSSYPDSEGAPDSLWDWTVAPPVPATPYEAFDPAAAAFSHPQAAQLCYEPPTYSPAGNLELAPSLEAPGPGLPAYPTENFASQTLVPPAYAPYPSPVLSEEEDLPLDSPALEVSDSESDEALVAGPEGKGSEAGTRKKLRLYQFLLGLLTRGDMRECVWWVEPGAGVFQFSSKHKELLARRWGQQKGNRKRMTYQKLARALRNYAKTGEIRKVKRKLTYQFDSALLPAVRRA
Chain of ELF1 (P32519 whole entry): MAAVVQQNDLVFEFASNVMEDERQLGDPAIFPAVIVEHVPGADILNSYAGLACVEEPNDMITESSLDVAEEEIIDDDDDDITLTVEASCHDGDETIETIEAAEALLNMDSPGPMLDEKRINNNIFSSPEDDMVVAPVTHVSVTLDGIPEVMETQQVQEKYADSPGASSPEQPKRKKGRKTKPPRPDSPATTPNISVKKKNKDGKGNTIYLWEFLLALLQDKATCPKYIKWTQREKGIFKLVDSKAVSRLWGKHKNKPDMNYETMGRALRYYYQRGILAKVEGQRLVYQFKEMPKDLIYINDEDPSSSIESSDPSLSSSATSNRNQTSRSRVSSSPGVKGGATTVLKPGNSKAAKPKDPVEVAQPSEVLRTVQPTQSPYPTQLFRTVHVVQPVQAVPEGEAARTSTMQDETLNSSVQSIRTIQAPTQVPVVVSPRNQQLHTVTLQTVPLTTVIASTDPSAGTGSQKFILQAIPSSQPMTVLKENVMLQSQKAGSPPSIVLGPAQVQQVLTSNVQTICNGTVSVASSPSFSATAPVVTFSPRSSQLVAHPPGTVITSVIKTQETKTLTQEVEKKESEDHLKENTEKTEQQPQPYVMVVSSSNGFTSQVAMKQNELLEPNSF

With TTTATA the binding signal (FLI1) was 1.32 fold enrichment (6-mer frequency, TF over GST control), the binding signal (ELK1) was 1.27 fold enrichment (6-mer frequency, TF over GST control) and the binding signal (GABPA) was 1.36 fold enrichment (6-mer frequency, TF over GST control). The binding signal (ERG) was 1.29 fold enrichment (6-mer frequency, TF over GST control), the binding signal (ELF1) was 1.23 fold enrichment (6-mer frequency, TF over GST control) and the binding signal (EHF) was 1.4 fold enrichment (6-mer frequency, TF over GST control). The binding signal (SPI1) was 1.34 fold enrichment (6-mer frequency, TF over GST control), the binding signal (SPIB) was 1.33 fold enrichment (6-mer frequency, TF over GST control) and the binding signal (ELK3) was 1.28 fold enrichment (6-mer frequency, TF over GST control).

From article PMC7862700, “An all-to-all approach to the identification of sequence-specific readers for epigenetic DNA modifications on cytosine”
